Experimental findings from PubChem BioAssay (NCATS) are described below.

The target of the experiment is Phospholipid hydroperoxide glutathione peroxidase GPX4 (Homo sapiens) (UniProt P36969). Briefly: Primary qHTS Assay for Inhibitors of Recombinant Selenoprotein Glutathione Peroxidase 4 (GPX4) (AID 1845192). Also: nearly all actives have a fitted effect of over 65% in size. As to conditions: recombinant GPX4, GR-coupled NADPH fluorescence, 15 min; series mostly up to 50 µM. An outline of the steps: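 GR-coupled readout: 100 nM GR, 1 mM GSH, 0.5 mM NADPH; NADPH fluorescence (ex 340/em 450 nm) read at t=0 and after 15 min RT. GPX4 200 nM, preincubated 30 min with compound; substrate 0.5 mM CHP.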
Chain of Phospholipid hydroperoxide glutathione peroxidase GPX4 (Homo sapiens) (P36969 whole entry, looked up): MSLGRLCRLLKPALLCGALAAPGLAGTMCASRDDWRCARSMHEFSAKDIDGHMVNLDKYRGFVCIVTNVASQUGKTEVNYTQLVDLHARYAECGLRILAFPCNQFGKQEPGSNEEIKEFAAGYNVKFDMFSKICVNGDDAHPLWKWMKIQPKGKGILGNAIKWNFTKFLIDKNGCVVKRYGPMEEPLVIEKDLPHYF
For orientation: Quantitative high-throughput screening tests each substance at several concentrations.

Records with an inconclusive call do not appear. A call without a number means that no potency is given here. Calls of active or inactive are those of the source. Calls follow the shape of the dose curve; as a rule, active = well fitted inhibition curve with a large enough effect; inconclusive = small, poorly fitted or top-dose-only effect; inactive = flat fitted curve, though single readings scatter.
Potency is read from the fitted curve at half-maximal effect.

On to `Cc1cccc(C2CN(C)CCc3c2cc(O)c(O)c3Cl)c1` (configuration not stated), for which the Potency result is “inactive”.
Under `C[C@H]1CC2C3CCC4=CC(=O)C=C[C@]4(C)[C@@]3(Cl)[C@@H](O)C[C@]2(C)[C@@]1(O)C(=O)CO` (some centres not stated) stands “inactive”; under `NC(C(=O)N[C@@H]1C(=O)N2C(C(=O)O)=C(Cl)CS[C@H]12)c1ccccc1` (some centres not stated), “inactive”.
Then `CC(N)=O`, with “inactive”; and `N#Cc1cc([N+](=O)[O-])c2sc(C(N)=O)[n+]([O-])c2c1`, with “inactive”.
In the case of `N[C@@H](Cc1c[nH]c2ccccc12)C(=O)O`, the Potency entry was “inactive”.
Then `CCCCCCC(=O)OC1CC(C)(C)NC(C)(C)C1`, with “inactive”; and `CCCCCCC/C=C\CCCCCCCCC(=O)O`, with “inactive”.
As for `C=CC1(C)CC(=O)C2(O)C(C)(O1)C(OC(C)=O)C(O)C1C(C)(C)CCC(O)C12C` (configuration not stated), the Potency result was “inactive”.
Then `O=c1[nH]c2cc(Cl)ccc2c(O)c1-c1ccc(Oc2ccccc2)cc1`, with “inactive”.
Then `CCCn1c(=O)c2[nH]c(-c3ccc(S(=O)(=O)O)cc3)nc2n(CCC)c1=O`, with 11.2 µM (active); and `CCCN(CCc1ccccc1)C1CCc2c(O)cccc2C1` (configuration not stated), with “inactive”; and `O=C1C2C=CC=CC2=NC(=S)N1CCN1CCC(=C(c2ccc(F)cc2)c2ccc(F)cc2)CC1` (configuration not stated), with “inactive”.
On to `CC(C)(C)c1cc(/C=C(\C#N)C(N)=S)cc(C(C)(C)C)c1O`, for which the Potency entry was “inactive”.
Under `NC(N)=[N+]1CCc2ccccc2C1` stands “inactive”; under `O=C(OCCN1CCOCC1)C1(c2ccccc2)CCCCC1`, “inactive”; under `N[C@@H](Cc1ccc(F)cc1)C(=O)O`, “inactive”.
As to `NC1(C(=O)O)CCc2cc(C(=O)O)ccc21` (configuration not stated), the Potency entry was “inactive”.
Under `CN1CCN(c2nc3cc(C(F)(F)F)ccc3n3cccc23)CC1` stands “inactive”; under `N#CC(=C(\N)Sc1ccccc1N)/C(C#N)=C(/N)Sc1ccccc1N`, “inactive”; under `CC(C)NC[C@H](O)COc1cccc2ccccc12`, “inactive”.
On to `OC[C@H]1NC[C@@H](O)[C@@H]1O`, for which the Potency entry is “inactive”.
